# Shown is part of a subset that was picked to be rich in hits.
# IDE exosite inh: displaces the probe from the exo-site of human IDE; P14735; purified IDE, FL-6b probe fluorescence polarization; hits give low values; z-score at 20 µM; 17,000 compounds, 6.3% hits; AID 1259349;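 active means z-score of -3 or lower, meaning strong loss of probe binding signal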;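 further: His-tagged human IDE residues 42-1019 made in E. coli with 30 nM FL-6b probe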
# The depositor's hits bear a star.
SMILES,IDE exosite inh
C/C=C/c1ccc([C@H]2[C@@H](CO)N3CCCCN(C(=O)Cc4cccnc4)C[C@@H]23)cc1,-0.18
CCCC#Cc1ccc([C@@H]2[C@@H](CO)N3CCCCN(C(=O)Cc4ccccn4)C[C@H]23)cc1,0.23
Cc1ccccc1-c1ccc([C@@H]2[C@@H](CO)N3CCCCN(C(=O)Cc4ccccn4)C[C@@H]23)cc1,-9.5*
O=C(Cc1ccccn1)N1CCCCN2[C@H](CO)[C@@H](c3ccc(Br)cc3)[C@@H]2C1,1.7
O=C(Cc1ccccn1)N1CCCCN2[C@H](CO)[C@H](c3ccc(Br)cc3)[C@@H]2C1,4.5
O=C(Cc1ccccn1)N1CCCCN2[C@@H](CO)[C@H](c3ccc(-c4ccccc4F)cc3)[C@@H]2C1,0.008
N#Cc1ccc(-c2ccc([C@H]3[C@H]4CN(C(=O)Cc5ccccc5)CCCCN4[C@H]3CO)cc2)cc1,2.9
COc1ccc(C#Cc2ccc([C@@H]3[C@@H](CO)N4CCCCN(C(=O)Cc5ccncc5)C[C@H]34)cc2)cc1,-0.52
O=C(Cc1ccccc1)N1CCCCN2[C@H](CO)[C@H](c3ccc(C#CC4(O)CCCC4)cc3)[C@H]2C1,4.6
N#Cc1cccc(-c2ccc([C@@H]3[C@H](CO)N4CCCCN(C(=O)Cc5ccccc5)C[C@@H]34)cc2)c1,2.7
O=C(Cc1ccccn1)N1CCCCN2[C@@H](CO)[C@@H](c3ccc(-c4ccccc4)cc3)[C@@H]2C1,-3.5*
